SMILES strings stand for the structures.

The target in this assay is AMP-activated protein kinase, AMPK (Homo sapiens) (UniProt P54646+O43741+P54619+Q9UGJ0+Q9Y478+Q13131+Q9UGI9). Kind of assay: AMP-dependent Kinase enzyme assay. An in vitro enzyme assay that detects ADP turnover that is directly proportional to AMPK activity. This uses naive AMPK that is activated during the assay with MK-8722. In kind it is functional. The arrangement: scale not given: direction of the effect not stated beside the values. As to conditions: 30 µM.
As for `COCC(NC(=O)c1cc(NC(C)=O)ccc1Cl)c1ccnn1C` (stereo not given), the Percent Effect was -8.6%.

For the compound `CCN(CC(=O)NC(C)C)C(=O)c1csc(Cc2ccccc2)n1`, the Percent Effect was -2.97%.

In the case of `CN(CC(=O)NCC(F)(F)F)Cc1cccc2c1OCCO2`, the Percent Effect is 3.65%.

For the compound `CCC1COCCN1C(=O)NCc1nccn1CCc1ccccc1` (stereo not given), the Percent Effect was -3.33%.

Consider `CNC(=O)C(C)NC(=O)c1cc(COc2ccc(OC)cc2Cl)[nH]n1` (stereo not given), for which the Percent Effect was -1.41%.

Take `COCCNC(=O)N1CCOCC1c1c(C)nn(C)c1C` (stereo not given): the Percent Effect was -0.499%.

On to `Cc1noc(C)c1CCCNC(=O)Nc1cccc([S+](C)[O-])c1` (stereo not given), for which the Percent Effect is 4.42%.

For the compound `c1cnc(N2CCCC(Cc3nccs3)C2)nc1` (stereo not given), the Percent Effect is 0.818%.

For `CN(CC1CCCCO1)c1nc2c(cc1C(N)=O)CCC2` (stereo not given), the Percent Effect was -5.23%.

As for `CN1CC(c2ccccc2)CC2(CCN(Cc3ncc[nH]3)CC2)C1` (stereo not given), the Percent Effect was -6.61%.

As to `O=C(NCCS(=O)(=O)N1CCN(c2ncccn2)CC1)c1ccccc1`, the Percent Effect is -4.77%.

Take `Cn1nccc1CN1CCOC(c2ccc(-c3cncnc3)cn2)C1` (stereo not given): the Percent Effect is 9.64%.

With `CCN(CCNS(=O)(=O)N1CCOCC1)C(=O)OC(C)(C)C`, the Percent Effect was 0.848%.

Turning to `CCC(C(=O)NCc1nc(C)cc(C(F)(F)F)n1)n1cccn1` (stereo not given), the Percent Effect worked out at 4.67%.

For the compound `CSCCN1CCC(NC(=O)c2cccc(C3CCCNC3)c2)CC1` (stereo not given), the Percent Effect is -2.91%.

Consider `O=C(CC1CCc2ccccc21)NC1(C(=O)O)CCOCC1` (stereo not given), for which the Percent Effect is -0.354%.

For `COc1ccc(NC(=O)N2CCC(CSC)C2)cc1C` (stereo not given), the Percent Effect is -6.6%.

With `O=C(Cc1c[nH]c(=O)[nH]c1=O)N1CCCCC1CCc1cccc(O)c1` (stereo not given), the Percent Effect amounted to 1.27%.

As to `CN(C)Cc1nc(C(=O)N2CCCC(COc3ccc(F)cc3)C2)cs1` (stereo not given), the Percent Effect was 8.59%.

As for `CN(Cc1cnccn1)c1cncc(Br)c1`, the Percent Effect is 3.25%.
